The results in this text go back to PubChem BioAssay (NCATS).

Values without a mark were called inactive. Results filed as inconclusive are left out. The source made the active and inactive calls. Calls follow the shape of the dose curve; as a rule, active = well fitted inhibition curve with a large enough effect; inconclusive = small, poorly fitted or top-dose-only effect; inactive = flat fitted curve, though single readings scatter.

Assay [1] deals with Glutathione peroxidase 1 (Homo sapiens) (UniProt P07203). In words: Primary qHTS Assay for Inhibitors of Recombinant Selenoprotein Glutathione Peroxidase 1 (GPX1) (AID 1845191). Also: nearly all actives have a fitted effect of over 65% in size. The method in brief:
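GR-coupled assay: compounds preincubated 30 min at room temperature with GPX1, then reaction started with CHP; final 10 nM GPX1, 1 mM GSH, 0.5 mM CHP, 0.5 mM NADPH, 100 nM GR, 0.01% BSA, pH 7.5 Tris buffer. NADPH fluorescence (340/450 nm) read at 0 and 15 min.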
On the technique in general: Quantitative high-throughput screening tests each substance at several concentrations.

Assay [2] concerns the target Luciferin 4-monooxygenase (Photinus pyralis) (UniProt P08659). In words: Primary firefly luciferase (FLuc) qHTS assay for identification of artifact compounds. (AID 1845220). Also: nearly all actives have a fitted effect of over 60% in size.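 As to activity change, negative = inhibition: series mostly up to about 54 µM; plate controls were DMSO vehicle for no effect and no enzyme for full effect.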 The method in brief:
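Enzymatic FLuc inhibition assay: compounds pre-exposed to luciferin/ATP (10 uM each) for 15 min, then purified P. pyralis enzyme at 10 nM added. Read-out: luminescence at 5 min.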

For assay [3], the target named is Phospholipid hydroperoxide glutathione peroxidase GPX4 (Homo sapiens) (UniProt P36969). As to the kind of experiment: Primary qHTS Assay for Inhibitors of Recombinant Selenoprotein Glutathione Peroxidase 4 (GPX4) (AID 1845192). Also: nearly all actives have a fitted effect of over 65% in size. As to activity change, negative = inhibition: series mostly up to about 50 µM; % is scaled to controls: 0 for no effect and ±100 for the full control effect. In outline: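 GR-coupled assay: recombinant GPX4 preincubated 30 min with compound at room temperature; final 200 nM GPX4, 1 mM GSH, 0.5 mM cumene hydroperoxide, 0.5 mM NADPH, 100 nM GR, 0.01% BSA, pH 7.5 Tris. NADPH fluorescence (340/450 nm) read at 0 and 15 min.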
Phospholipid hydroperoxide glutathione peroxidase GPX4 (Homo sapiens), sequence (P36969 whole entry, looked up): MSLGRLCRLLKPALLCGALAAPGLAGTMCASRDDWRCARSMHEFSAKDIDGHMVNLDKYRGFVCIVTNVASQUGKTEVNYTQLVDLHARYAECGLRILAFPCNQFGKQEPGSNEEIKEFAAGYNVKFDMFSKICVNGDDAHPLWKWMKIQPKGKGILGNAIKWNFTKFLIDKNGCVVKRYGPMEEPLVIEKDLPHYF

Glutathione peroxidase 1 (Homo sapiens), sequence (P07203 whole entry, looked up): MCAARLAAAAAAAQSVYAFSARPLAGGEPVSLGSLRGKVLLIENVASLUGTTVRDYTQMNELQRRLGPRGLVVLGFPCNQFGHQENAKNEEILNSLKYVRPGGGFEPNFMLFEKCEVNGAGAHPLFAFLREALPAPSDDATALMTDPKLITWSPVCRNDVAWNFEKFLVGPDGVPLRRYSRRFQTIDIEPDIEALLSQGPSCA

Regarding `CC(C)CC(=O)OC[C@H]1O[C@@](COC(=O)CC(C)C)(O[C@H]2O[C@H](CO)[C@@H](O)[C@H](O)[C@H]2OC(=O)CC(C)C)[C@@H](OC(=O)CC(C)C)[C@@H]1O`, the Potency entry in assay [1] and in assay [2] was “inactive” in each case.
In the case of `C[C@@H]1O[C@@H](O[C@H]2[C@H](OC(=O)[C@]34CCC(C)(C)C[C@H]3C3=CCC5[C@@]6(C)CC[C@H](O[C@@H]7O[C@H](CO[C@@H]8OC[C@H](O)[C@H](O)[C@H]8O)[C@@H](O)[C@H](O)[C@H]7O)C(C)(C)C6CC[C@@]5(C)[C@]3(C)C[C@H]4O)OC[C@@H](O)[C@@H]2O)[C@H](O)[C@H](O)[C@H]1O[C@@H]1OC[C@H](O)[C@H](O[C@@H]2OC[C@@H](O)[C@H](O)[C@H]2O)[C@H]1O` (some centres undefined), the outcome in assay [1] is “inactive [at 9.52 µM]”. Besides, the activity change, negative = inhibition in assay [2] is 1.47% [at 11.6 µM].
As to `CC1(C)CC2C(O)C3=C(CC(C)(O)C2C1)C(=O)OC3O` (centres undefined), the Potency entry in assay [1], in assay [3] and in assay [2] was “inactive” throughout.
With `C[C@]12CCC(=O)C=C1[C@@H](O)C[C@@H]1[C@@H]2[C@@H](O)C[C@@]2(C)[C@H]1CC[C@]2(O)C(=O)CO`, the Potency entry in assay [1] and in assay [2] was “inactive” each time.
Regarding `CNC(=O)O[C@H]1COc2ccc(N3CCN(C4COC4)CC3)cc2[C@@H]1NC(=O)c1ccc(F)cc1`, the Potency result in assay [1], in assay [3] and in assay [2] was “inactive” in each case.
In the case of `CC1(C)CCCC2(C)C3=C(C(=O)OC3O)C(O)CC12` (centres undefined), the Potency result in assay [1], in assay [3] and in assay [2] was “inactive” each time.
Take `Cc1cccc(-c2[nH]c(CNc3ccccc3F)nc2-c2ccc3ncnn3c2)n1`: the Potency result in assay [1], in assay [3] and in assay [2] was “inactive” throughout.
Consider `COc1cc([C@H]2OC[C@]3(OC(C)=O)[C@@H](c4ccc(O[C@@H]5O[C@H](CO)[C@@H](O)[C@H](O)[C@H]5O)c(OC)c4)OC[C@H]23)ccc1O`, for which the Potency result in assay [1] and in assay [2] was “inactive” throughout.
`O=C(CCO[C@@H]1O[C@H](CO)[C@@H](O)[C@H](O)[C@H]1O)c1ccc(O)cc1`: the Potency entry in assay [1], in assay [3] and in assay [2] was “inactive” in each case.
On to `CCC1CC2C(C)=CC3CCCCC3C2(C)C2(OC(=O)C(C)(O)OC2=O)O1` (centres undefined), for which the Potency result in assay [1], in assay [3] and in assay [2] was “inactive” in each case.
With `Cn1ccnc1CCOC(c1cc2nccc(C(=O)O)c2[nH]1)c1ccccc1Cl` (centres undefined), the Potency entry in assay [1] and in assay [2] was “inactive” each time.
Turning to `CC1CCCC2OC2C(=O)c2c(O)cc(O)cc2CC(=O)O1` (centres undefined), the Potency entry in assay [1] and in assay [2] was “inactive” throughout.
With `C#C[C@]1(O)CC[C@H]2[C@@H]3CCC4=C/C(=N/O)CC[C@@H]4[C@H]3CC[C@@]21CC`, the Potency result in assay [1] and in assay [2] was “inactive” each time.
`COc1ccc2cc(OCC3(C(=O)O)CN(C(=O)c4ccc(F)cc4)C3)ccc2c1`: the Potency entry in assay [1] and in assay [2] was “inactive” each time.
As for `C[C@]1(O)CC[C@@H]2C(C(=O)O)=CO[C@@H](O[C@@H]3O[C@H](COC(=O)c4ccc(O)cc4)[C@@H](O)[C@H](O)[C@H]3O)[C@@H]21`, the Potency result in assay [1] and in assay [2] was “inactive” in each case.
`CC(=O)O[C@@H]1C[C@]2(C)[C@@]3(CCC4[C@@]5(C)CC[C@H](O[C@@H]6O[C@H](C(=O)O)[C@@H](O)[C@H](O[C@@H]7O[C@H](CO)[C@H](O)[C@H](O)[C@H]7O[C@@H]7O[C@@H](C)[C@H](O)[C@@H](O)[C@H]7O[C@@H]7OC[C@](O)(CO)[C@H]7O)[C@H]6O[C@@H]6O[C@H](CO)[C@H](O)[C@H](O)[C@H]6O)C(C)(C)C5CC[C@]42C)O[C@@H](O)[C@]12C3CC(C)(C)[C@@H](OC(=O)/C=C/c1ccc(O)c(O)c1)[C@@H]2OC(=O)/C=C/c1ccccc1` (some centres undefined): the outcome in assay [1] was “inactive [at 9.52 µM]”; in assay [2] it was “inactive [at 11.6 µM]”. Further, the activity change, negative = inhibition in assay [3] is -12% [at 9.73 µM].
